High-throughput results: PubChem BioAssay, National Center for Advancing Translational Sciences (NCATS)
Lassa entry inh: qHTS for Inhibitors of binding or entry into cells for Lassa Virus; 300,000 compounds, 1.2% hits; Lassa virus pseudotype entry inhibition, cell reporter; Potency, µM (series often up to 37.9 µM), inactives show at the highest dose activity change, negative = inhibition, hits mostly inhibitors; calls by dose curve; tested in HEK293 cells; note: potency is the fitted concentration of half-maximal effect; nearly all actives have a fitted effect of over 50% in size
Marburg entry inh: qHTS for inhibitors of binding or entry into cells for Marburg Virus. 300,000 compounds, 1.8% hits. AID 540276, 2011. Potency, µM (series often up to 37.8 µM), without a hit: at the top dose activity change, negative = inhibition, most hits filed as inhibitors. Marburg virus pseudotyped entry inhibition, cell reporter; calls by dose curve; tested in HEK293 cells; note: potency is the fitted concentration of half-maximal effect
HCV inh: qHTS Assay for Inhibitors of Hepatitis C Virus (HCV). 340,000 compounds, 3.4% hits. Potency, µM (series often up to 41.8 µM), for the others: at the top dose activity change, negative = inhibition, most hits filed as inhibitors. Huh7.5.1 HCVcc-Cre infection, luciferase reporter, 44 h. AID 651820, 2012; active = well fitted inhibition curve with a large enough effect; inconclusive = small, poorly fitted or top-dose-only effect, or another doubt; inactive = no such curve, though single readings can be large or run the other way; note: potency is the fitted concentration of half-maximal effect
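Infectious HCVcc-Cre (~0.5 moi) was added to cells just after compound, with cells seeded 4 h earlier at 1,000 per well. Luciferase activity after 44 h culture reported infection; substrate was incubated 15 min at room temperature before reading.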
FMDV antiviral: High Throughput Screening for Foot and Mouth Disease Virus Antivirals. FMDV antiviral cell-based qHTS. 410,000 compounds, 1.2% hits. Potency, µM (titrated, usually from 57.9 µM), for the others: at the top dose activity change, negative = inhibition, hits mostly inhibitors. AID 1159524, 2015; calls by dose curve; tested in HEK293T cells; note: read-out not given here; potency is the fitted concentration of half-maximal effect; nearly all actives have a fitted effect of over 45% in size
HCMV inh: qHTS Assay for inhibitors of the human cytomegalovirus (HCMV); activity change, negative = inhibition, % at 57.5 µM; HFF cells, HCMV-luciferase reporter, 72 h; active compounds read low; 410,000 compounds, 4.5% hits; AID 1259415, 2018; in the data active = activity change below about -60%; inconclusive = no clear call, values can overlap the other calls; inactive = above about -39%
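Steps: HFFs plated, 16 h 37C; compounds added; HCMV-luciferase added to MOI 1 PFU/cell; 72 h 37C; OneGlo reagent, 5 min room temperature; luminescence read, normalized to controls.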
* hit, by the source's call; ! = not active in a repeat; [ ] = another dose, or the depositor's remark. Only some compounds are listed: those with a hit (about 7.9% of all), similar ones and a draw of the others. % is set by controls: 0 for no effect and ±100 for the full control effect.

For COc1ccc(C)cc1NC(=O)c1cc2c(=O)n3ccccc3nc2n1C the results were Lassa entry inh -1.6%, Marburg entry inh 21.4%[46.1 µM], HCV inh -10.7%, FMDV antiviral 6.6% and HCMV inh inconclusive.
For Cc1ccc([C@H]2C(C#N)=C(N)Oc3cc(C)oc(=O)c32)o1 the results were Lassa entry inh -3.5%, Marburg entry inh 5.4%[46.1 µM], HCV inh 3.9%, FMDV antiviral 25.1µM* and HCMV inh 17.2.
For CC1(C)CC(=O)C2=C(C1)NC1=C(C(=O)c3ccccc31)C2c1ccc(Cl)cc1 (centres undefined) the results were Lassa entry inh inconclusive, Marburg entry inh inconclusive, HCV inh 11.2µM*, FMDV antiviral 0.0% and HCMV inh -99.7*.
`c1csc(CNc2ncnc3ccc(-c4ccc5c(c4)OCO5)cc23)c1` gave FMDV antiviral 0.0% and HCMV inh 16.5.
CCOc1ccc(N(CC)C(=O)c2cc3c(s2)-c2ccccc2OC3)cc1 was read as Marburg entry inh 4.9%[46.1 µM], FMDV antiviral inconclusive and HCMV inh -20.4.
`O=C(CSc1nc(-c2ccco2)cc(C(F)(F)F)n1)Nc1ccc(C(=O)N2CCCCC2)cc1` gave Marburg entry inh 6.2%, HCV inh 11.2µM*, FMDV antiviral inconclusive and HCMV inh 31.3.
`COc1ccc(NC(=O)c2cnc(SC)n2-c2ccc(F)cc2)c(OC)c1` gave Lassa entry inh inconclusive, Marburg entry inh 12.6µM*, HCV inh inconclusive, FMDV antiviral inconclusive and HCMV inh 9.2.
For COc1ccc(-c2cn(-c3ccccc3)c3[n+]2CCS3)cc1 the results were Lassa entry inh inconclusive, Marburg entry inh inconclusive, HCV inh inconclusive, FMDV antiviral inconclusive and HCMV inh -99.8*.
For COc1ccc(N2CCN(C(=O)c3ccc(COc4ccc([N+](=O)[O-])cc4)o3)CC2)cc1 the results were Lassa entry inh inconclusive, Marburg entry inh inconclusive, HCV inh inconclusive, FMDV antiviral 28.2µM* and HCMV inh inconclusive.
For Cc1cc(Cl)ccc1OC(C)C(=O)Nc1ccc(S(=O)(=O)N2CCOCC2)cc1 (centres undefined) the results were Lassa entry inh inconclusive, Marburg entry inh -15.7%[46.1 µM], HCV inh 11.2µM*, FMDV antiviral -16.0% and HCMV inh 5.9.
`COc1ccccc1C1(O)CCN(CC(=O)Nc2nc(-c3ccccc3)cs2)CC1` gave Lassa entry inh 5.62µM*, Marburg entry inh inconclusive, HCV inh 10µM*, FMDV antiviral 25.1µM* and HCMV inh -12.0.
Screening Cc1ccc(S(=O)(=O)NCCSc2nnnn2-c2cc(C)ccc2C)cc1 returned Lassa entry inh 8.91µM*, Marburg entry inh inconclusive, HCV inh inconclusive, FMDV antiviral -11.1% and HCMV inh 1.8.
`CN(c1cccc(NC(=O)CN(c2ccc(Cl)c(Cl)c2)S(=O)(=O)c2ccccc2)c1)S(C)(=O)=O` gave Lassa entry inh inconclusive, Marburg entry inh inconclusive, HCV inh inconclusive, FMDV antiviral inconclusive and HCMV inh -39.7.
`COCCCNC(=O)N1c2ccccc2Sc2ccccc21` gave Lassa entry inh 3.2%[46.1 µM], Marburg entry inh 19.4%[46.1 µM], HCV inh 13.5%, FMDV antiviral -3.0% and HCMV inh 49.1.
`O=C(/C=C/c1ccc(Cl)cc1Cl)Nc1cccc(S(=O)(=O)NC2=NCCC2)c1` gave Lassa entry inh 14.6µM*, Marburg entry inh 13µM*, HCV inh inconclusive, FMDV antiviral -36.0% and HCMV inh 58.3.
Cc1ccc(-c2c3c(nc4sc(C(N)=O)c(N)c24)CCC3)cc1 was read as Lassa entry inh 1.6%, Marburg entry inh -11.2%, HCV inh inconclusive, FMDV antiviral -24.3% and HCMV inh -86.8*.
For O=C(c1ccccc1)N1CCN(c2ncnc3c2cnn3-c2ccccc2)CC1 the results were Lassa entry inh 1.7%, Marburg entry inh inconclusive, HCV inh 10µM*, FMDV antiviral inconclusive and HCMV inh 21.0.
Screening O=C(Nc1ccc(Cl)c(Cl)c1)Nc1nccs1 returned HCV inh -29.0%, FMDV antiviral -18.1% and HCMV inh -66.3*.
For CCc1nn2c(=O)c(S(=O)(=O)Nc3ccc(C)c(C)c3)c(C)nc2s1 the results were Lassa entry inh -9.3%[46.1 µM], Marburg entry inh -3.3%[46.1 µM], FMDV antiviral -1.2% and HCMV inh -87.6*.
`CCOC(=O)c1ccccc1NC(=O)Cn1c(=O)n(CCCC(=O)NCc2ccc3c(c2)OCO3)c(=O)c2ccccc21` gave Lassa entry inh -6.7%[46.1 µM], Marburg entry inh inconclusive, FMDV antiviral -17.0% and HCMV inh -15.6.
Screening CCCN(CCC)c1nc(Cl)nc(NCCN2CCOCC2)n1 returned HCV inh 14.1µM*, FMDV antiviral inconclusive and HCMV inh -14.1.
Screening Cc1ccc(C2C3=C(CC(C)(C)CC3=O)NC3=C2C(=O)c2ccccc23)cc1 (centres undefined) returned Lassa entry inh inconclusive, Marburg entry inh inconclusive, HCV inh inconclusive, FMDV antiviral -25.3% and HCMV inh -64.6*.
Screening COc1cccc(C2=C(C(C)=O)Sc3nnc(C4CCCCC4)n3N2C(C)=O)c1 returned Lassa entry inh inconclusive, FMDV antiviral 0.0% and HCMV inh -73.3*.
Screening Cn1cccc1-c1nc2ccc(NC(=O)c3ccccc3)cc2[nH]1 returned Lassa entry inh -9.6%, Marburg entry inh -8.3%, HCV inh inconclusive, FMDV antiviral 6.1% and HCMV inh -19.5.
`CCc1ccc(NC(=O)c2ccc3c(=O)n4nc(Nc5ccccc5C)sc4nc3c2)cc1` gave Lassa entry inh 18.8%[46.1 µM], FMDV antiviral -18.8% and HCMV inh -17.5.
Screening Cc1ccc2nc(NC(=O)c3ccccc3F)sc2c1 returned Lassa entry inh inconclusive, Marburg entry inh inconclusive, HCV inh inconclusive, FMDV antiviral -14.6% and HCMV inh 59.9.
CCOC(=O)c1ccc(OCC(=O)c2ccc(O)cc2O)cc1 was read as Lassa entry inh -15.0%, Marburg entry inh -3.8%, HCV inh 6.7%, FMDV antiviral 15.8% and HCMV inh 69.9.
`COc1ccccc1NS(=O)(=O)c1cc(C(=O)N2CC(C)CC(C)C2)ccc1C` (centres undefined) gave Lassa entry inh 17.9%, Marburg entry inh 8.2µM*, HCV inh -19.6%, FMDV antiviral -9.4% and HCMV inh 10.4.
Screening O=C(O)COC(=O)Cc1ccccc1Nc1c(Cl)cccc1Cl returned HCV inh -1.3%, FMDV antiviral -3.4% and HCMV inh 32.7.
`CCOc1cc(CNCC(C)C)cc(Cl)c1OCc1ccccc1` gave HCV inh inconclusive, FMDV antiviral -27.3% and HCMV inh inconclusive.
CCSc1nnc(-c2cccc(S(=O)(=O)N(CC)CC)c2)n1Cc1ccccc1 was read as Lassa entry inh 23.1µM*, Marburg entry inh 14.6µM*, HCV inh 4.2%, FMDV antiviral inconclusive and HCMV inh -39.2.
Cc1cc(Cl)c2ccccc2n1 was read as Lassa entry inh inconclusive, Marburg entry inh -0.3%, HCV inh 12.9%, FMDV antiviral -7.2% and HCMV inh -6.8.
`CCN(Cc1ccc2c(c1)OCO2)C(=O)CSc1ncnc2sccc12` gave HCV inh inconclusive, FMDV antiviral -5.8% and HCMV inh -2.6.
